This is one part of a sample in which hits are shown more often than they occur.
FECH inh = inhibitors of human ferrochelatase, primary screen, biochemical, purified FECH, Ni-mesoporphyrin absorbance. Ferrochelatase, mitochondrial (Homo sapiens), P22830. Ni-mesoporphyrin absorbance 550 nm. calls only at 10 µM (by protocol). 20,000 tested, 3.3% active;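 active = enzyme reaction rate more than 3 SD below the solvent-only control wells on the same plate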;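 note: lower slope than DMSO wells means FECH inhibition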
Target sequence (P22830 whole entry, looked up): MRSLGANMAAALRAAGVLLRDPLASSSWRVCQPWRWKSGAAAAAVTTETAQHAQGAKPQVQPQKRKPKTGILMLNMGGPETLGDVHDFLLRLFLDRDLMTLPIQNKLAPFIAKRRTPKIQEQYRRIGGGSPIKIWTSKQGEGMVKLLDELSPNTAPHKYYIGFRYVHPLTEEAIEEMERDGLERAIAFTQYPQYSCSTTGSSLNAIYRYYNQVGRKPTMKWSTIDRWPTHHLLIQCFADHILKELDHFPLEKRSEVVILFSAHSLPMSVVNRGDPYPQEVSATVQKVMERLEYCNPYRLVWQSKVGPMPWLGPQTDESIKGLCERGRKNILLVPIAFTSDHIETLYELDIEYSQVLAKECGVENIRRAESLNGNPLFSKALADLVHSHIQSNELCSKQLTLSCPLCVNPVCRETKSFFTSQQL
* marks the source's active call; other numbers are inactive results; i = inactive; + = active, no number.

SMILES	FECH inh
CCc1ccc2c(c1)-c1ccccc1S(=O)(=O)N2CC(=O)NCCCn1ccnc1	+
Cc1ccc(C(C(=O)NCc2ccc(-c3noc(C)n3)cc2)N(C)C)cc1 (centres undefined)	i
CC(C)C(=O)Nc1nc2cc(NC(=O)C3CCN(S(=O)(=O)N4CCOCC4)CC3)ccc2s1	i
CCc1c(C)nc2ncnn2c1Sc1ccc(NC(=O)c2ccccc2Br)cc1	i
C=CC[C@@H]1CC=C[C@@H](C)N1C(=O)COc1ccc(F)cc1	i
CCCNC(=O)[C@@H]1CCCC[C@@H]1C(=O)N(CC)CCO	i
Cc1cccc(NC(=O)CN2CCN(Cc3ccccc3C)S2(=O)=O)c1	i
COc1ccc(N2C(=O)CCS2(=O)=O)cc1S(=O)(=O)N1CCCc2ccccc21	i
COC(=O)c1cc2ccsc2n1CC(=O)Nc1ccccc1	i
NS(=O)(=O)c1ccc(NC(=O)c2csnn2)cc1	i
CN1C(=O)C2(CCN(C(=O)COCC3CCCCO3)CC2)c2ccccc21 (centres undefined)	+
Cn1nc(C(=O)NCc2ccccc2)c2c1CCN(C(=O)c1ccccc1Cl)C2	i
CCCc1cnc(C)nc1N1CCCC(c2nnc3ccccn23)C1 (centres undefined)	i
O=C(CCC(=O)N1CCc2cc(S(=O)(=O)N3CCOCC3)ccc21)N1CCCCCC1	i
Cc1ccc(NC(=O)C2CCN(c3ncnc4c3nc3n4CCCCC3)CC2)cc1	i
COc1cccc(C(=O)N(Cc2nc3nc(C)cc(C)n3n2)c2ccc(Cl)cc2)c1	i
CCc1ccc(C2=C(C)C(=O)N(CC(=O)Nc3cc(C)ccc3OC)S2(=O)=O)cc1	i
O=C(CN1CCOc2ccccc2C1)N1CC=C(c2ccccc2)CC1	i
O=C(NCc1ccccn1)c1nc[nH]c1C(=O)NCc1ccccn1	+
O=C(Nc1ccccc1Cl)C1CCN(c2ncnc3c2nc2n3CCCCC2)CC1	i
CCC(=O)Nc1ccccc1-c1nnc(SCC(=O)Nc2ccc(C)cc2C)[nH]c1=O	i
CC1CCCCN1S(=O)(=O)c1cc2c(cc1Cl)NC(=O)CO2 (centres undefined)	i
COc1cccc(S(=O)(=O)N2CCN(Cc3nc4cccnc4n3-c3ccccc3)CC2)c1	i
Cc1nc2nc(Cc3cccc(F)c3)[nH]n2c(=O)c1C	i
Cc1ccc(-c2cc(N3CCN(S(=O)(=O)c4c(C)noc4C)CC3)ncn2)cc1	i
SMILES	FECH inh
Cc1ccc(N2C(=O)CN(S(C)(=O)=O)CC2(C)C(=O)NC2CCCC2)cc1F (centres undefined)	i
CCc1nc2cccnc2n1C1CCN(S(=O)(=O)c2ccc(Cl)cc2)CC1	i
CN(Cc1cccc(C(=O)Nc2nccs2)c1)Cc1cnccn1	+
Cc1cc(CC(=O)NCC(C)Oc2cccnc2)on1 (centres undefined)	i
CCCC(=O)Nc1nc2n(n1)C(c1ccccc1Cl)C=C(c1ccc(C)cc1)N2 (centres undefined)	i
CC(=O)N[C@H]1CCN(Cc2cnc(-c3ccccc3C)s2)C1	i
CCCc1cc(=O)n2[nH]c(CNc3cccc(Cl)c3)nc2n1	+
Cc1ccc(CNC(=O)CN2C(=O)C3CCCCN3C(=O)c3ccccc32)cc1 (centres undefined)	i
CCS(=O)(=O)N1CCC2(CC1)OC(=O)C(C)=C2C(=O)N1CCN(Cc2ccccc2)CC1	i
COc1cccc(N2C(=O)N(Cc3ccc(C(C)(C)C)cc3)c3ccccc3S2(=O)=O)c1	i
CCCC(=O)Nc1ccc(Sc2c(CC)c(C)nc3ncnn23)cc1	i
O=C(CN1CCN(Cc2ccc(F)cc2Cl)S1(=O)=O)Nc1ccc2c(c1)OCO2	i
Cc1nc2nc[nH]n2c(=O)c1NC(=O)NCc1ccc(F)cc1	i
Cc1ccc(CNC(=O)c2nc[nH]c2C(=O)NCc2ccccn2)o1	+
Cc1nc2nc(C)c(NC(=O)Nc3cc(Cl)ccc3C)c(=O)n2[nH]1	i
COc1ccc(CNc2nc3nc(CN4CCOCC4)cc(=O)n3[nH]2)cc1	+
O=C1CCS(=O)(=O)N1c1ccc(S(=O)(=O)NCc2ccncc2)cc1	i
CCc1cccc(NC(=O)CSc2cc(Oc3cc(C)cc(C)c3)ncn2)c1	+
CCc1ccc(NC(=O)NCCn2c(-c3ccncc3)nc3cccnc32)cc1	i
Cc1ccc(NC(=O)CN2CCCN(Cc3cccc(C)c3)S2(=O)=O)cc1	+
Cc1ccc(NC(=O)CN2CCN(Cc3ccc(Cl)cc3)S2(=O)=O)cc1C	i
Cc1ccc(CN2CCCN(CC(=O)NCc3ccccc3)S2(=O)=O)cc1	+
CCOC(=O)Cn1c(=O)n(-c2ccc(C)c(C)c2)c2nc(-c3ccc(C)cc3C)nc(C(N)=O)c21	i
Cc1ccccc1-c1nc2nc(CNc3cccc(C)c3C)cc(=O)n2[nH]1	i
COc1ccc(OCC(=O)Nc2ccccc2C(=O)n2cnc3ccccc32)cc1	i
SMILES	FECH inh
C=CCNc1nc(Nc2ccc(C)cc2)c2cnn(-c3ccccc3)c2n1	i
COc1ccc(N2C(=O)CCS2(=O)=O)cc1S(=O)(=O)NCCCc1ccccc1	i
COc1c(F)cccc1C(=O)NCCC(=O)N1CCC(C)CC1	i
Cc1ncsc1CCNC(=O)CSCc1ccccc1Cl	i
Cc1cc(C)cc(Oc2cc(SCC(=O)Nc3ccc(F)cc3Cl)ncn2)c1	+
CCc1c(C)nc2ncnn2c1Sc1ccc(NC(=O)c2c(OC)cccc2OC)cc1	i
CC(=O)Nc1nc2n(n1)C(c1ccccc1Cl)C=C(c1ccc(Cl)cc1)N2 (centres undefined)	i
Cc1ccc(OCC(=O)Nc2cccc(OCc3cc(=O)n4ccc(C)cc4n3)c2)cc1	i
CC(=O)c1cccc(NC(=O)Cn2c(C(=O)OC(C)C)cc3ccsc32)c1	i
Cc1ccc(N2C(=O)N(CC(=O)NC3CCCCC3)c3ccccc3S2(=O)=O)c(C)c1	i
Cc1ccc(C2=CC(c3ccc(C)cc3)n3nc(NS(=O)(=O)c4ccccc4)nc3N2)cc1 (centres undefined)	+
COCc1nc2cccnc2n1C1CCN(S(=O)(=O)c2ccccc2)CC1	i
COc1ccc(C(=O)N(Cc2nc3nc(C)cc(C)n3n2)c2ccccc2)cc1	i
Cc1cccc(Cn2c(CNS(=O)(=O)c3ccc(C)c(C)c3)nc3cccnc32)c1	i
CCOC(=O)CCc1c(C)nc2nc(CNc3cc(Cl)ccc3OC)[nH]n2c1=O	i
COc1ccc(Cn2c(CNS(=O)(=O)c3ccc(Cl)cc3)nc3cccnc32)cc1	i
CCc1cccc(NC(=O)CCC(=O)NCc2ncc[nH]2)c1	i
CNC(=O)c1ccc(Cn2c(=O)c3cc(OC)c(OC)cc3n(CC(=O)NCC3CCCO3)c2=O)cc1 (centres undefined)	+
Cc1ccc(C2(O)CCN(C(=O)c3ccc(C(F)(F)F)[nH]c3=O)CC2)nc1	i
COc1ccc(NC(=O)CN2c3ccc(C(C)C)cc3-c3ccccc3S2(=O)=O)cc1Cl	i
Cc1ccc(NC(=O)CN2CCN(Cc3ccccc3Cl)S2(=O)=O)cc1C	i
COc1ccc(S(=O)(=O)NCc2nc3cccnc3n2C2CC2)cc1	+
Cc1nnc(CN2CCC(N3CCCC(C(=O)N4CCOCC4)C3)CC2)o1 (centres undefined)	i
Cc1ccc(CNC(=O)c2[nH]cnc2C(=O)NC(C)C)o1	i

Screening results: PubChem BioAssay, Corson Lab, School of Medicine, Indiana University
